Compound activity deposited in PubChem BioAssay by National Center for Advancing Translational Sciences (NCATS).
In the library only some 3.8% were active in any assay of this set; here they are far more common.
HT1080-NT tox: kills 2HG-producing HT-1080-NT fibrosarcoma cells | Potency, µM (highest dose often 46.1 µM), usual class: cytotoxic | HT-1080-NT fibrosarcoma viability, CellTiter-Glo ATP luminescence, 48 h | hit rate 1.6% among 360,000;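 also: NT is the 2HG producing partner of a matched IDH1 knockdown line; nearly all actives have a fitted effect of over 55% in size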
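HT-1080-NT fibrosarcoma cells (2HG-overproducing), 750 cells/well in RPMI with 5% FBS, dosed after 2 h and incubated 48 h at 37C. CellTiter-Glo luminescence normalized to DMSO and no-cell wells; concentration-response curves fitted and classed.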
HT1080 IDH1KD tx: HT-1080 IDH1 knockdown cell toxicity (counter line) | HT-1080 IDH1 knockdown viability, ATP luminescence, 48 h | Potency, µM (titrated, usually from 46.1 µM), most hits filed as cytotoxic | hit rate 2% among 360,000 | AID 686971
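HT-1080-IDH1KD cells (IDH1 knocked down), 750/well in RPMI with 5% FBS, treated with compound 48 h at 37 degrees C. Viability by CellTiter-Glo luminescence, normalised to DMSO and no-cell wells; concentration-response curves classed.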
TGFb SMAD3 inh: blocks TGF-b signaling; AID 588855; hit rate 1.2% among 410,000; HepG2 CAGA-GFP TGF-b/SMAD3 reporter, GFP fluorescence, 18 h; TGF-beta stimulated, 500 pg/mL final; Potency, µM (series often up to 46.1 µM), actives largely listed as inhibitors; also: nearly all actives have a fitted effect of over 65% in size
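HEPG2 CAGA-GFP reporter cells (1000/well, DMEM with 1% FBS) received compounds, then recombinant TGF-beta at 500 pg/mL final for 18 hours at 37 degrees C. Per-cell GFP summed per well was normalised to unstimulated and stimulated DMSO controls before curve fitting.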
HepG2 viability: HepG2 cytotoxicity, counter-screen for TGF-b inhibitors; HepG2 CAGA-GFP viability, ATP luminescence, 18 h; Potency, µM (series often up to 46.1 µM), actives largely listed as cytotoxic; hit rate 0.76% among 410,000
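CellTiter-Glo luminescence gave cytotoxicity after 18 hours at 37 degrees C. The cells were HepG2 CAGA-GFP in 1% FBS DMEM, stimulated with 500 pg/mL TGF-beta after compound addition. %Activity was normalised to no-cell wells (complete cell-killing) and DMSO (no toxicity), and curves were fitted and classified.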
ATXN viability: cell viability loss in ATXN counter-screen; S2 cells (HEK-293 line with an ATXN2-luciferase reporter) viability, CellTiter-Fluor protease fluorescence, 24 h; Potency, µM (highest dose often 56.7 µM), usual class: cytotoxic; hit rate 0.49% among 400,000; also: nearly all actives have a fitted effect of over 40% in size
ATXN2 expr inh: ATXN2 expression inhibition; hit rate 0.72% among 360,000; HEK-293 ATXN2-luciferase reporter, luminescence, 24 h; Potency, µM (highest dose often 57 µM), actives largely listed as inhibitors; also: nearly all actives have a fitted effect of over 55% in size
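qHTS (up to 57 uM final) was run with 24 h compound exposure of reporter cells at 37 °C. Each well was multiplexed: SteadyGlo luminescence measured ATXN2-luciferase expression after a fluorogenic Gly-Phe-AFC viability readout (25 uM final).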
Each line names hits and unclear results; the compound was inactive in the other large screens. Calls follow the shape of the dose curve; as a rule, active = well fitted curve in the direction sought with a large enough effect; inconclusive = small, poorly fitted or top-dose-only effect, or another doubt; inactive = no such curve, though single readings can be large; an effect the other way counts as inactive or inconclusive.

O=c1[nH]c2ccccc2c(O)c1-[n+]1ccccc1	none
O=C1NC(=O)C(=Cc2ccc3c(c2)OC(F)(F)O3)S1	none (no result: HT1080-NT tox, HT1080 IDH1KD tx, TGFb SMAD3 inh, HepG2 viability, ATXN viability)
CCCCc1ccc(N/C(N)=N/c2nc(C)cc(C)n2)cc1	HT1080-NT tox 32.6µM, HT1080 IDH1KD tx 20.6µM, TGFb SMAD3 inh inconclusive, HepG2 viability 15.8µM, ATXN2 expr inh inconclusive
Cc1cccc(C(c2sc3nc(-c4ccco4)nn3c2O)N2CCN(c3ccccc3)CC2)c1 (stereo not drawn)	TGFb SMAD3 inh inconclusive (no result: HT1080-NT tox, HT1080 IDH1KD tx)
Cc1cccc(CC(C)NC(=O)CCc2nnc(-c3ccccc3)o2)n1 (stereo not drawn)	none (no result: ATXN2 expr inh)
Cc1ccc(N=Nc2ccc(O)c3ncccc23)cc1	HT1080-NT tox inconclusive, HT1080 IDH1KD tx 1.64µM, TGFb SMAD3 inh inconclusive, ATXN viability inconclusive, ATXN2 expr inh 12.6µM
O=C(CCl)N1CCN(C(=O)C2COc3ccccc3O2)CC1 (stereo not drawn)	HT1080-NT tox inconclusive, HT1080 IDH1KD tx 23µM, ATXN viability inconclusive
COc1ccc(C(C#N)=C2C=CC(=NO)C=C2)cc1	HT1080-NT tox 15µM, HT1080 IDH1KD tx 10µM, TGFb SMAD3 inh inconclusive, ATXN viability inconclusive
COc1ccc2c(c1)-c1nc(-n3ncc(C(=O)NC[C@@H]4CCCN5CCCC[C@H]45)c3C)ncc1CC2	ATXN viability 25µM (no result: HT1080-NT tox, HT1080 IDH1KD tx, TGFb SMAD3 inh, HepG2 viability, ATXN2 expr inh)
Cc1c(CCNC(=O)c2ccc(Br)o2)sc2nc(-c3ccc(Cl)cc3)nn12	TGFb SMAD3 inh 11µM (no result: HT1080-NT tox, HT1080 IDH1KD tx, ATXN viability, ATXN2 expr inh)
c1ccc(COc2ncnc3c2ncn3CCCN2CCN(Cc3cccc4ccccc34)CC2)cc1	HT1080-NT tox 16.4µM, HT1080 IDH1KD tx inconclusive, TGFb SMAD3 inh inconclusive, ATXN viability inconclusive, ATXN2 expr inh 22.4µM
Cc1cccc(N2CCN(C(=O)CN3C(=O)COc4ccc(S(=O)(=O)N5CCCCCC5)cc43)CC2)c1C	TGFb SMAD3 inh inconclusive (no result: HT1080-NT tox, HT1080 IDH1KD tx)
O=C1CC(c2ccccc2)Cc2[nH]c(=O)c(-c3nc(-c4ccc(Cl)c(Cl)c4)cs3)cc21 (stereo not drawn)	none (no result: HT1080-NT tox, HT1080 IDH1KD tx)
COc1cc(CNC(C)(C)CO)ccc1OCC(=O)NC(C)(C)C	ATXN viability inconclusive
Cc1ccc(C2CC(=O)Nc3cc4c(cc32)OCCO4)cc1Br (stereo not drawn)	TGFb SMAD3 inh 13µM (no result: HT1080-NT tox, HT1080 IDH1KD tx)
Cc1cc(C)cc(NC(=O)Cn2nnc(C(=O)NCc3ccc4c(c3)OCO4)c2N)c1	HT1080-NT tox 18.4µM, HT1080 IDH1KD tx inconclusive, ATXN2 expr inh inconclusive
COc1ccc(CCC(=O)NO)cc1	none (no result: HT1080-NT tox, HT1080 IDH1KD tx, ATXN viability, ATXN2 expr inh)
O=C(Nc1ccc(F)cc1)C1C(c2ccccc2)C1(Cl)Cl (stereo not drawn)	TGFb SMAD3 inh 16µM, ATXN viability inconclusive, ATXN2 expr inh inconclusive
COc1ccc(C(=O)Nc2ccc(NC(=O)c3cccc(OC)c3)cn2)cc1	HT1080-NT tox 20.6µM, HT1080 IDH1KD tx inconclusive, TGFb SMAD3 inh inconclusive
CCOC(=O)C1=CCN(S(=O)(=O)c2ccccc2C)C1c1cccc(Cl)c1 (stereo not drawn)	HT1080 IDH1KD tx inconclusive (no result: TGFb SMAD3 inh, HepG2 viability, ATXN viability, ATXN2 expr inh)
NC1=NC(c2ccc(Cl)cc2)C(C(=O)c2ccccc2)N1 (stereo not drawn)	HT1080-NT tox 18µM, HT1080 IDH1KD tx 15µM, TGFb SMAD3 inh inconclusive, ATXN viability inconclusive (no result: ATXN2 expr inh)
C(=Nc1ccc2ccccc2n1)c1cccnc1	none (no result: HT1080-NT tox, HT1080 IDH1KD tx, ATXN viability, ATXN2 expr inh)
COc1ccc(-n2c(C)cc(/C=C3\SC(=O)NC3=O)c2C)cc1	none
O=C(Nc1ccc2[nH]c(=O)[nH]c2c1)c1ccc([N+](=O)[O-])o1	HT1080 IDH1KD tx inconclusive, TGFb SMAD3 inh 11.2µM, ATXN viability inconclusive
Cc1cccc(O)c1C	HT1080 IDH1KD tx inconclusive
CC(C)CNC(C(=O)Nc1ccc([N+](=O)[O-])cc1Br)c1ccccc1 (stereo not drawn)	none (no result: ATXN2 expr inh)
CCCCN1CCc2c1nc1ccc(Br)cc1c2N	HT1080-NT tox inconclusive, HT1080 IDH1KD tx inconclusive, TGFb SMAD3 inh inconclusive, HepG2 viability 15.8µM, ATXN2 expr inh inconclusive (no result: ATXN viability)
Cc1ccc(-c2[nH]ncc2CNCc2ccc(CN(C)C)cc2)cc1	none (no result: HT1080-NT tox, HT1080 IDH1KD tx, ATXN viability, ATXN2 expr inh)
